Compounds without any hit were thinned out: in the full panel of roughly 79,000, 15% have a hit. Activity calls are given as the source filed them. Rule as the data show it: active = growth inhibition above about 70%; inactive = the rest.
Columns and labels:
[1] = NCI Yeast Anticancer Drug Screen. Data for the wt1 strain (AID 149);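 also: 0% = growth of vehicle-treated wt1 cultures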; settings: S. cerevisiae wt1 strain (SPY 50644) growth inhibition, stronger effect = higher value
Summary of the method: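 wt1 yeast, compound-treated; % growth inhibition vs vehicle control.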

[2] = NCI Yeast Anticancer Drug Screen. Data for the rad50EPP+ strain (AID 151);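 also: 0% = growth of vehicle-treated control cultures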; settings: S. cerevisiae rad50 mutant strain, stronger effect = higher value
Summary of the method: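 In this screen, rad50EPP+ yeast were exposed to compounds. Growth inhibition was scored against vehicle-treated controls.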

[3] = NCI Yeast Anticancer Drug Screen. Data for the mgt1 strain (AID 153); settings: S. cerevisiae mgt1 mutant growth inhibition, stronger effect = higher value
Summary of the method: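 mgt1 strain exposed; growth vs vehicle control recorded as inhibition.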

[4] = NCI Yeast Anticancer Drug Screen. Data for the rad50 strain (AID 155);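 also: 0% = growth of vehicle-only cultures of the same strain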; settings: S. cerevisiae rad50 strain growth inhibition, stronger effect = higher value
Summary of the method: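 Genetically altered yeast (DNA repair pathway); compound treatment; growth inhibition vs vehicle ctrl.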

[5] = NCI Yeast Anticancer Drug Screen. Data for the mec2-1 strain (AID 157); settings: S. cerevisiae mec2-1 strain, stronger effect = higher value
Summary of the method: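 Vehicle-treated cultures served as reference for growth inhibition of compound-exposed mec2-1 yeast.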

[6] = NCI Yeast Anticancer Drug Screen. Data for the rad14 strain (AID 159);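 also: 0% = growth of vehicle-treated control cultures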; settings: S. cerevisiae rad14 strain growth inhibition, stronger effect = higher value
Summary of the method: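 Test compounds were applied to a repair-deficient yeast strain. Its growth was then compared with that of cultures given vehicle alone, and inhibition was expressed relative to those controls.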

[7] = NCI Yeast Anticancer Drug Screen. Data for the sgs1 mgt1 strain (AID 161);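 also: 0% = growth of cultures given vehicle only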; settings: S. cerevisiae sgs1 mgt1 strain, stronger effect = higher value
Summary of the method: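 Genetically altered yeast, compound exposure, growth inhibition relative to vehicle.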

[8] = NCI Yeast Anticancer Drug Screen. Data for the CLN2oe strain (AID 163);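 also: 0% = growth of vehicle-only control cultures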; settings: S. cerevisiae CLN2oe strain, stronger effect = higher value
Summary of the method: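 Inhibition relative to vehicle-treated yeast is reported. Cells: strain with genetic alteration in cell-cycle control, grown with compound.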

[9] = NCI Yeast Anticancer Drug Screen. Data for the cln2 rad14 strain (AID 165);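 also: 0% = growth equal to vehicle treated cultures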; settings: S. cerevisiae cln2 rad14 strain, stronger effect = higher value
Summary of the method: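 Each compound was tested on cln2 rad14 yeast. Inhibition of growth was calculated against vehicle-exposed controls.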

[10] = NCI Yeast Anticancer Drug Screen. Data for the bub3 strain (AID 167); settings: S. cerevisiae bub3 mutant strain, stronger effect = higher value
Summary of the method: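 Yeast carrying a defined mutation is treated with each compound, and growth is compared with that of vehicle-exposed cells to give inhibition.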

[11] = NCI Yeast Anticancer Drug Screen. Data for the wt2 strain (AID 169);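 also: 0% = growth of vehicle-treated yeast cultures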; settings: S. cerevisiae wt2 strain growth inhibition, stronger effect = higher value
Summary of the method: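 Inhibition of yeast growth was determined after compound treatment, normalised to controls receiving only vehicle.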

[12] = NCI Yeast Anticancer Drug Screen. Data for the mlh1 strain (AID 171);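 also: 0% = growth of vehicle-treated control cultures of the same strain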; settings: S. cerevisiae mlh1 strain growth inhibition, stronger effect = higher value
Summary of the method: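 Vehicle-normalised growth inhibition of a repair- or checkpoint-altered yeast strain following compound treatment.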

[13] = NCI Yeast Anticancer Drug Screen. Data for the sgs1 strain (AID 173);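 also: 0% = growth of vehicle-only control cultures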; settings: S. cerevisiae sgs1 mutant, stronger effect = higher value
Summary of the method: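 Screen format: yeast with repair or checkpoint alterations, compound exposure, growth read relative to vehicle.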

[14] = NCI Yeast Anticancer Drug Screen. Data for the mlh1 rad18 strain (AID 175); settings: S. cerevisiae mlh1 rad18 strain growth inhibition, stronger effect = higher value
Summary of the method: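 Vehicle-treated cultures served as the reference for growth inhibition in a yeast strain carrying DNA damage repair alterations exposed to each compound.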

[15] = NCI Yeast Anticancer Drug Screen. Data for the rad18 strain (AID 177); settings: S. cerevisiae rad18 mutant growth inhibition, stronger effect = higher value
Summary of the method: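 Test articles were incubated with altered yeast defective in DNA damage repair. Results are given as inhibition of growth versus vehicle.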

[16] = at 5.0 µM (retest, dose inferred, filed as 0.5)
[17] = at 50.0 µM (retest, dose inferred, filed as 5.0)

Measured: growth inhibition

Cc1nc2ccc(NCCN(C)C)c3c(=O)c4ccccc4n1c23
inactive: [1]; at 1.2 µM 26% | [1]; at 3.7 µM 25% | [1]; at 11.0 µM 37% | [1]; at 33.0 µM 31% | [1]; at 100.0 µM 26% | [2]; at 1.2 µM 26% | [2]; at 3.7 µM 11% | [2]; at 11.0 µM 40% | [2]; at 33.0 µM 55% | [2]; at 100.0 µM 65% | [3]; at 1.2 µM 27% | [3]; at 3.7 µM 31% | [3]; at 11.0 µM 33% | [3]; at 33.0 µM 27% | [3]; at 100.0 µM 38% | [4]; at 1.2 µM 43% | [4]; at 3.7 µM 50% | [4]; [16] 28% | [4]; at 50.0 µM -1.8% | [5]; at 1.2 µM 25% | [5]; at 3.7 µM 30% | [5]; [16] 16% | [5]; at 11.0 µM 41% | [5]; at 33.0 µM 42% | [5]; [17] 25% | [5]; at 50.0 µM 6.95% | [5]; at 100.0 µM 37% | [6]; at 1.2 µM 6% | [6]; at 3.7 µM 11% | [6]; at 11.0 µM 6% | [6]; at 33.0 µM 12% | [6]; at 100.0 µM 20% | [7]; [16] 1% | [7]; [17] 15% | [7]; at 50.0 µM -6.05% | [8]; at 1.2 µM 5% | [8]; at 3.7 µM 22% | [8]; at 11.0 µM 20% | [8]; at 33.0 µM -2% | [8]; at 100.0 µM 19% | [9]; [16] 10% | [9]; [17] 25% | [9]; at 50.0 µM 10.2% | [10]; at 1.2 µM 5% | [10]; at 3.7 µM 4% | [10]; [16] -10% | [10]; at 11.0 µM 9% | [10]; at 33.0 µM 11% | [10]; [17] 21% | [10]; at 50.0 µM -2.7% | [10]; at 100.0 µM 9% | [11]; at 1.2 µM -32% | [11]; at 3.7 µM -38% | [11]; at 11.0 µM -43% | [11]; at 33.0 µM -39% | [11]; at 100.0 µM -19% | [12]; at 1.2 µM 27% | [12]; at 3.7 µM 31% | [12]; at 11.0 µM 33% | [12]; at 33.0 µM 27% | [12]; at 100.0 µM 38% | [13]; at 1.2 µM 23% | [13]; at 3.7 µM 33% | [13]; at 11.0 µM 24% | [13]; at 33.0 µM 24% | [13]; at 100.0 µM 35% | [14]; [16] 11% | [14]; [17] 43% | [15]; at 1.2 µM 8% | [15]; at 3.7 µM 23% | [15]; at 11.0 µM 29% | [15]; at 33.0 µM 39% | [15]; at 100.0 µM 51%
active: [4]; at 11.0 µM 75% | [4]; at 33.0 µM 89% | [4]; [17] 79% | [4]; at 100.0 µM 92% | [14]; at 50.0 µM 78.9%

c1cncc(C(Nc2cccc3cccnc23)Nc2cccc3cccnc23)c1
inactive: [1]; at 1.2 µM 0% | [1]; at 3.7 µM 0% | [1]; at 11.0 µM 1% | [1]; at 33.0 µM 2% | [1]; at 100.0 µM 0% | [2]; at 1.2 µM 1% | [2]; at 3.7 µM 14% | [2]; at 11.0 µM 31% | [2]; at 33.0 µM 47% | [2]; at 100.0 µM 55% | [3]; at 1.2 µM 4% | [3]; at 3.7 µM 1% | [3]; at 11.0 µM 3% | [3]; at 33.0 µM -70% | [3]; at 100.0 µM -45% | [4]; at 1.2 µM -103% | [4]; at 3.7 µM 52% | [4]; [16] 25% | [4]; at 11.0 µM 61% | [4]; [17] 44% | [5]; at 1.2 µM 2% | [5]; at 3.7 µM 1% | [5]; [16] -26% | [5]; at 11.0 µM 5% | [5]; at 33.0 µM 12% | [5]; [17] -2% | [5]; at 50.0 µM 44.8% | [5]; at 100.0 µM 15% | [6]; at 1.2 µM 0% | [6]; at 3.7 µM 9% | [6]; at 11.0 µM 15% | [6]; at 33.0 µM 25% | [6]; at 100.0 µM 47% | [7]; [16] 28% | [7]; [17] 53% | [7]; at 50.0 µM 54.4% | [8]; at 1.2 µM 6% | [8]; at 3.7 µM 3% | [8]; at 11.0 µM 3% | [8]; at 33.0 µM 3% | [8]; at 100.0 µM 2% | [9]; [16] 1% | [9]; [17] 6% | [9]; at 50.0 µM 27.9% | [10]; at 1.2 µM 1% | [10]; at 3.7 µM 4% | [10]; [16] -10% | [10]; at 11.0 µM -7% | [10]; at 33.0 µM -11% | [10]; [17] -12% | [10]; at 50.0 µM -13.8% | [10]; at 100.0 µM -8% | [11]; at 1.2 µM 0% | [11]; at 3.7 µM 9% | [11]; at 11.0 µM 0% | [11]; at 33.0 µM 2% | [11]; at 100.0 µM -1% | [12]; at 1.2 µM 3% | [12]; at 3.7 µM 1% | [12]; at 11.0 µM 1% | [12]; at 33.0 µM 4% | [12]; at 100.0 µM 2% | [13]; at 1.2 µM 11% | [13]; at 3.7 µM 39% | [13]; at 11.0 µM 59% | [13]; at 33.0 µM 64% | [13]; at 100.0 µM 62% | [14]; [16] 25% | [14]; [17] 40% | [15]; at 1.2 µM 36%
active: [4]; at 33.0 µM 76% | [4]; at 50.0 µM 75.8% | [4]; at 100.0 µM 81% | [14]; at 50.0 µM 77.2% | [15]; at 3.7 µM 89% | [15]; at 11.0 µM 92% | [15]; at 33.0 µM 94% | [15]; at 100.0 µM 94%
